Measurements from PubChem BioAssay (Tox21).
Records with an inconclusive call do not appear. Calls of active or inactive are those of the source. Unless noted, calls follow the shape of the full dose curve.

Legend:
[1] = Nuclear factor erythroid 2-related factor 2/antioxidant responsive element (Nrf2/ARE) small molecule agonists: qHTS cell viability counter screen in human keratinocytes (AID 1919968; active = well fitted curve in the direction sought with a large enough effect in the repeat runs; an effect the other way counts as inactive or inconclusive; also: nearly all actives have a fitted effect of over 55% in size)
Summary of the method: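 Cells of the KeratinoSens line were plated at 1,500 per well and left for 5 h before compound transfer from DMSO stocks. After a 23 h incubation (37 C, 5% CO2), CellTiter-Fluor was added. Signal was taken as fluorescence intensity 1 h later.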

[2] = Nuclear factor erythroid 2-related factor 2/antioxidant responsive element (Nrf2/ARE) small molecule agonists: luciferase reporter gene qHTS assay in human keratinocytes (AID 1919969); also: nearly all actives have a fitted effect of over 35% in size
[3] = biological target: Gonadotropin-releasing hormone receptor (Homo sapiens) (UniProt P30968); experiment: Human gonadotropin-releasing hormone receptor (GnRHR) small molecule agonists, calcium flux assay in GnRHR-HEK293 cells (AID 1920063); also: nearly all actives have a fitted effect of over 35% in size
Summary of the method: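 Compounds dissolved in DMSO are pin-transferred onto dye-loaded GnRHR-HEK293 cells, which were seeded 18 h before at 37 C/5% CO2. Calcium signal is read as fluorescence intensity at 1 s intervals for 3 min.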

[4] = G protein-coupled receptor (GPCR) small molecule agonists, calcium flux assay: HEK293 wild type cell line counter screen (AID 1920065)
Summary of the method: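 Tox21 10K compounds, 15 concentrations each in triplicate, pin-transferred in DMSO onto dye-loaded cells; kinetic read at 480/540 nm for 3 min, 1 s intervals.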

[5] = p53 small molecule agonists, cell-based qHTS assay with human liver microsomes (AID 1963577);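 also: p53 response element beta-lactamase reporter cells with liver microsomes plus NADPH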
Summary of the method: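 Reporter activation was measured by LiveBLAzer fluorescence intensity in p53RE-bla cells, which had been exposed to compounds for 16 h at 37 C alongside 0.5 mg/mL human liver microsomes and 0.5 mg/mL NADPH (final concentrations).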

[6] = p53 small molecule agonists, cell-based qHTS assay with rat liver microsomes (AID 1963578)
Summary of the method: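 Compound in DMSO added to p53RE-bla cells 5 h post-plating; rat microsomes/NADPH 0.5 mg/mL final; 16 h, 37 C; LiveBLAzer 2 h RT.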

[7] = p53 small molecule agonists, cell-based qHTS assay with human liver microsomes: qHTS cell viability counter screen (AID 1963579); also: nearly all actives have a fitted effect of over 45% in size
Summary of the method: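 HLM-supplemented (0.5 mg/mL final) and NADPH-supplemented (0.5 mg/mL final) p53RE-bla cultures, 4,000 cells per well, were dosed with compounds in DMSO for 16 h at 37 C; luminescent ATP detection (CellTiter-Glo, 30 min, room temperature) quantified surviving cells.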

[8] = p53 small molecule agonists, cell-based qHTS assay with rat liver microsomes: qHTS cell viability counter screen (AID 1963580); also: nearly all actives have a fitted effect of over 45% in size
Summary of the method: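 Counter screen for cytotoxicity under metabolic activation: rat liver microsomes and NADPH, 0.5 mg/mL final each, added with compounds to p53RE-bla HCT-116 cells; 16 h at 37 C, then ATP luminescence read.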

[9] = p53 small molecule agonists, cell-based qHTS assay: qHTS cell viability counter screen (AID 1963581); also: nearly all actives have a fitted effect of over 45% in size
Summary of the method: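 ATP content measured by luminescence in HCT-116 p53RE-bla cells treated 16 h at 37 C, same wells as the reporter screen.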

[10] = biological target: 5-hydroxytryptamine receptor 2A (Homo sapiens) (UniProt P28223); experiment: 5-hydroxytryptamine receptor 2A (HTR2A) small molecule antagonists, cell-based qHTS assay (AID 1963586); also: nearly all actives have a fitted effect of over 45% in size
Summary of the method: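 CHO cells stably expressing human HTR2A were plated for 18 h at 37 C, then loaded with calcium dye for 1 h. Compounds were preincubated 5 min at room temperature before DOI (4 nM solution) was added. Kinetic fluorescence was read for 3 min.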

[11] = biological target: Muscarinic acetylcholine receptor M1 (Homo sapiens) (UniProt P11229); experiment: Cholinergic receptor muscarinic 1 (CHRM1) small molecule antagonists, cell-based qHTS assay (AID 1963588); also: nearly all actives have a fitted effect of over 40% in size
Summary of the method: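 Compounds were tested at 15 concentrations in three independent runs. Dye-loaded CHRM1-CHO cells were exposed 5 min at room temperature before stimulation by acetylcholine added at 50nM. Intracellular calcium was read kinetically on FDSS for 3 min.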

[12] = biological target: Muscarinic acetylcholine receptor M1 (Homo sapiens) (UniProt P11229); experiment: Cholinergic receptor muscarinic 1 (CHRM1) small molecule agonists, cell-based qHTS assay (AID 1963589); also: nearly all actives have a fitted effect of over 35% in size
Summary of the method: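 Homogeneous fluorescence calcium flux, agonist mode. Human M1-expressing CHO cells; compound dosed at 15 concentrations, three independent runs; signal sampled every 1 sec.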

[13] = cAMP Responsive Elements (CRE) small molecule agonists, cell-based qHTS assay (AID 1963590)
Summary of the method: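 HEK 293T cells stably bearing CRE-bla were plated at 2,000 cells per well and rested 18 h. Compounds, positive controls or DMSO were added for 3 h at 37 C. LiveBLAzer B/G substrate was then loaded for 2 h at room temperature.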

[14] = cAMP Responsive Elements (CRE) small molecule antagonists, cell-based qHTS assay (AID 1963591; active = well fitted inhibition curve with a large enough effect in the signal ratio in the repeat runs, not every such curve was filed as active; the % refers to the signal ratio)
Summary of the method: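 First, CRE-bla HEK293T cells settled 18 h at 37 C. Next, compound and 0.25 uM final NKH477 were applied for 3 h. Last, LiveBLAzer B/G substrate was loaded for 2 h at room temperature.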

[15] = biological target: Beta-2 adrenergic receptor (Homo sapiens) (UniProt P07550); experiment: Adrenergic beta2 receptor (ADRB2) small molecule antagonists, cell-based qHTS assay (AID 1963592); also: series mostly up to about 92 µM; nearly all actives have a fitted effect of over 50% in size
Summary of the method: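 Assay format: CHO-ADRB2 cells, 18-20hr seeding at 37C/5% CO2, then compound plus 1nM isoproterenol agonist mix for 0.5hr RT. Homogeneous time-resolved fluorescence cAMP detection after 1hr, expressed as 665/615 nm ratio.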

[16] = biological target: D(2) dopamine receptor (Homo sapiens) (UniProt P14416); experiment: Dopamine D2 receptor (DRD2) small molecule agonists, cell-based qHTS assay (AID 1963594); also: nearly all actives have a fitted effect of over 35% in size
Summary of the method: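 HEK293 cells stably expressing DRD2 were cultured 24 h at 37 C, then given Ro20-1724 (0.1 mM final) and compounds for 10 min at room temperature. NKH477 (200nM) was then added for 30 min. cAMP was read by HTRF.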

[17] = biological target: D(2) dopamine receptor (Homo sapiens) (UniProt P14416); experiment: Dopamine D2 receptor (DRD2) small molecule antagonists, cell-based qHTS assay (AID 1963595; active = well fitted inhibition curve with a large enough effect in the signal ratio in the repeat runs, with a control signal flat; the % refers to the signal ratio)
Summary of the method: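 Human DRD2 antagonist qHTS measuring cAMP by HTRF. The cells are exposed to compound for 10 min, then to NKH477 (200 nM) and quinpirole (12 nM) for 30 min at RT, with Ro20-1724 (0.1 mM) present throughout.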

[18] = p53 small molecule agonists, cell-based qHTS assay (AID 1963582; active = well fitted activation curve with a large enough effect in the signal ratio in the repeat runs, not every such curve was filed as active; the % refers to the signal ratio)
Summary of the method: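 16 h compound exposure (37 C) of p53 response element–bla cells, preceded by 5 h recovery at 37 C/5% CO2; read-out via LiveBLAzer B/G FRET substrate, 2 h RT, fluorescence intensity.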

[19] = biological target: 5-hydroxytryptamine receptor 2A (Homo sapiens) (UniProt P28223); experiment: 5-hydroxytryptamine receptor 2A (HTR2A) small molecule agonists, cell-based qHTS assay (AID 1963587); also: nearly all actives have a fitted effect of over 30% in size
Summary of the method: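 HTR2A-CHO cells, plated 18 h at 37 C/5% CO2, dye-loaded 1 h at 37 C; compounds in DMSO added by pin tool (agonist mode). Intracellular calcium flux read as kinetic fluorescence on FDSS over 2 min at 1 s intervals.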

[20] = biological target: KiSS-1 receptor (Homo sapiens) (UniProt Q969F8); experiment: Human kisspeptin (KISS1R) small molecule agonists, calcium flux assay in KISS1R-HEK293 cells (AID 1920064; active = well fitted curve in the direction sought with a large enough effect in the repeat runs; an effect the other way counts as inactive or inconclusive)
Summary of the method: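 Cell line: HEK293, stable human KISS1R. Dye loading 1 h at 37 C after 18 h culture. Read: kinetic fluorescence, 480/540 nm, 3 min at 1 s intervals.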

Measured: Potency

Chain of Gonadotropin-releasing hormone receptor (Homo sapiens) (P30968 whole entry, looked up): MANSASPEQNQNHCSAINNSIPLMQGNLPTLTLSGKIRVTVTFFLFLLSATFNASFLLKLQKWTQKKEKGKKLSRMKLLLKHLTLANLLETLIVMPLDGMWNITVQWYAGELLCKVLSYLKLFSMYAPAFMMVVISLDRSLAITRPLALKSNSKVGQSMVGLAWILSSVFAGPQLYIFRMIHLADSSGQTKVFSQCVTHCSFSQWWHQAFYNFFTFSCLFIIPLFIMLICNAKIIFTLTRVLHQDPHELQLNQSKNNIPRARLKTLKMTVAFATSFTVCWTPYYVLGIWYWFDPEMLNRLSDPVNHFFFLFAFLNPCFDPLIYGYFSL
Chain of D(2) dopamine receptor (Homo sapiens) (P14416 whole entry, looked up): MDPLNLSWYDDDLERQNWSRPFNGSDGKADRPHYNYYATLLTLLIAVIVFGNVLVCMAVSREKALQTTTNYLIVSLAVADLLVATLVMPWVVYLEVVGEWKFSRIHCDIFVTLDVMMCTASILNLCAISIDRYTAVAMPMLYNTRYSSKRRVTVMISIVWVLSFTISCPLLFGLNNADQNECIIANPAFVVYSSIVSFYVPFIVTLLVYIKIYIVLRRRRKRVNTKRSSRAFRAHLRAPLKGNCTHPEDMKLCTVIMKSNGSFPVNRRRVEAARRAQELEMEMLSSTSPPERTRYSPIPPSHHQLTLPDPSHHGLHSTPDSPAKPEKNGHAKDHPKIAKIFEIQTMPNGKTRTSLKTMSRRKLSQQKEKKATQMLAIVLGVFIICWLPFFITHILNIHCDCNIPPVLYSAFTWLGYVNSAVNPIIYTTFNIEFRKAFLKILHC
Chain of 5-hydroxytryptamine receptor 2A (Homo sapiens) (P28223 whole entry, looked up): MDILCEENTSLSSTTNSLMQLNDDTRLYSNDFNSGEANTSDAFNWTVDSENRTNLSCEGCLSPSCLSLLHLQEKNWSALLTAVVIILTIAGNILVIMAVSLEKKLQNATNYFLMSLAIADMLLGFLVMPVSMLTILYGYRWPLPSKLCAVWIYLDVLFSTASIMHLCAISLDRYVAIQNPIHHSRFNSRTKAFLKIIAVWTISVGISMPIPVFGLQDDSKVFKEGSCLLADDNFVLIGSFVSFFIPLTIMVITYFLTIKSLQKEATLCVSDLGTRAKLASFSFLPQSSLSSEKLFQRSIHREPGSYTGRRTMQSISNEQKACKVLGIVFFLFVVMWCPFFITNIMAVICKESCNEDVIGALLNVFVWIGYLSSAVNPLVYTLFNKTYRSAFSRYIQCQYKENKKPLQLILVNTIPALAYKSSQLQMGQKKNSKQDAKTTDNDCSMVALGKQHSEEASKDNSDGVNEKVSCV
Chain of Muscarinic acetylcholine receptor M1 (Homo sapiens) (P11229 whole entry, looked up): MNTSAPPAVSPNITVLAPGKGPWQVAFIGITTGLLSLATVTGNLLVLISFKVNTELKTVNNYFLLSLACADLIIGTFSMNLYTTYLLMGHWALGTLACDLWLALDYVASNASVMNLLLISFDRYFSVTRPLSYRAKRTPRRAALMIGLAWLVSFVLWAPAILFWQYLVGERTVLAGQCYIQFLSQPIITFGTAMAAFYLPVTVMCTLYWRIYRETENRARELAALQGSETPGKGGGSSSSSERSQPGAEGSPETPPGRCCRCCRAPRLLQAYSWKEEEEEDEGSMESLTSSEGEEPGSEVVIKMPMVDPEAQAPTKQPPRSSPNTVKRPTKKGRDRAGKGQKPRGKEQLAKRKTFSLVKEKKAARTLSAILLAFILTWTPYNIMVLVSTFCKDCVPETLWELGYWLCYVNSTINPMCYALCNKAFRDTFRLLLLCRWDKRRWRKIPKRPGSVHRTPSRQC
Chain of Beta-2 adrenergic receptor (Homo sapiens) (P07550 whole entry, looked up): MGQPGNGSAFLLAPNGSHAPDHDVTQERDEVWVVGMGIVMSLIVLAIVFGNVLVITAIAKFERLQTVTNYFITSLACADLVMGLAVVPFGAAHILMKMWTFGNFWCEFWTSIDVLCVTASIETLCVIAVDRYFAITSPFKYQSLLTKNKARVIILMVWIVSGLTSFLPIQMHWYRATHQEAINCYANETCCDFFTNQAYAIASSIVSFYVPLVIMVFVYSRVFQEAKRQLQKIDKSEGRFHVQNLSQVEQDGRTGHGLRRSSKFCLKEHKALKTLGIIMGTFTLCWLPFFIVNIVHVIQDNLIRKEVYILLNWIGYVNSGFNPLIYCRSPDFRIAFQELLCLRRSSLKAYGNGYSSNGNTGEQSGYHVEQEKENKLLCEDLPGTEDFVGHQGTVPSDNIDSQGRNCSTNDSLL
Chain of KiSS-1 receptor (Homo sapiens) (Q969F8 whole entry, looked up): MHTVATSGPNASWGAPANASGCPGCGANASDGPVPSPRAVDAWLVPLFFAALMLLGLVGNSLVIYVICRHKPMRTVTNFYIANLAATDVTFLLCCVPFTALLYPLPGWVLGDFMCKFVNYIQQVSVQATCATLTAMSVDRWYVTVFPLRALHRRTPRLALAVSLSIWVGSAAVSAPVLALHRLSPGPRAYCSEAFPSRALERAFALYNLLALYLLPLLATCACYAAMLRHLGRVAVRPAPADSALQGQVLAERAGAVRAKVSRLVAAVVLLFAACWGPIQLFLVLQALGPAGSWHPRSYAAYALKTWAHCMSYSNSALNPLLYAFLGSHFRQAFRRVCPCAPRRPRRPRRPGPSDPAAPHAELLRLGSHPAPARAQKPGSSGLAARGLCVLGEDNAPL

CCCCCCCCCCCCCC(=O)OCC
not listed: [18] | [19] | [20]
inactive: all other assays above

CCCCCCCCCCCCCc1ccccc1
not listed: [9] | [10] | [20]
inactive: all other assays above

CCCCCCCCCCCC[N+](C)(C)CC(=O)[O-]
not listed: [10] | [14] | [18] | [19] | [20]
inactive: all other assays above

CC(=O)OC1CCCCC1C(C)(C)C (stereo unspecified)
not listed: [10] | [14] | [20]
inactive: all other assays above

OC[C@@H](O)[C@@H](O)CO
not listed: [10] | [20]
inactive: all other assays above

C=C(C)C(=O)OCCN(CC)CC
not listed: [9] | [10] | [20]
inactive: all other assays above

CCC(=O)C(=O)CC
not listed: [9] | [15] | [17] | [20]
inactive: all other assays above

NS(=O)(=O)c1cc2c(cc1C(F)(F)F)NCNS2(=O)=O
not listed: [3]
inactive: all other assays above
